Data taken from PubChem BioAssay (NCI).
Compounds without any hit were thinned out: in the full panel of roughly 83,000, 20% have a hit.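 Results are percent growth after 48 hours of single-concentration exposure. 100 means growth as in untreated cells, lower positive values show inhibition; negative values down to -100 show cell death.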 The source made the active and inactive calls. Rule for the calls: active = growth percent below 10; inactive = the rest.

Legend:
Test in all cases: NCI-60 one-dose screen, 48 h (100 = growth as untreated, 0 = no growth, -100 = all killed)
Settings in all cases: 10 µM unless noted
DU-145 prostate = tested on: DU-145 prostate
K-562 leukemia = tested on: K-562 leukemia
MALME-3M melanoma = tested on: MALME-3M melanoma
MDA-MB-231 breast = tested on: MDA-MB-231 breast
RXF 393 renal = tested on: RXF 393 renal
SF-268 CNS = tested on: SF-268 CNS
SF-295 CNS = tested on: SF-295 CNS
SF-539 CNS = tested on: SF-539 CNS
UACC-257 melanoma = tested on: UACC-257 melanoma
M14 melanoma = tested on: M14 melanoma
HCT-15 colon = tested on: HCT-15 colon
HT29 colon = tested on: HT29 colon
SNB-75 CNS = tested on: SNB-75 CNS
SNB-19 CNS = tested on: SNB-19 CNS
U251 CNS = tested on: U251 CNS
PC-3 prostate = tested on: PC-3 prostate
SK-MEL-5 melanoma = tested on: SK-MEL-5 melanoma
UACC-62 melanoma = tested on: UACC-62 melanoma
LOX IMVI melanoma = tested on: LOX IMVI melanoma
SK-MEL-28 melanoma = tested on: SK-MEL-28 melanoma

Measured: growth

CC[N+](CCCCCCCCCC[N+](CC)(c1ccccn1)c1ccccn1)(c1ccccn1)c1ccccn1
inactive: DU-145 prostate 13.6% | MDA-MB-231 breast 15.9% | RXF 393 renal 46.1% | SF-268 CNS 17.1% | SF-539 CNS 11% | M14 melanoma 10.3% | HCT-15 colon 58.6% | SNB-19 CNS 13.3% | SK-MEL-28 melanoma 15.1%
active: K-562 leukemia -2.68% | MALME-3M melanoma -10.7% | SF-295 CNS -71.2% | UACC-257 melanoma -19.2% | HT29 colon -34% | SNB-75 CNS 6.81% | U251 CNS 6.56% | PC-3 prostate 2.94% | SK-MEL-5 melanoma -72.4% | UACC-62 melanoma 0.363% | LOX IMVI melanoma -54.4%

COc1ccc(C2=NN(C=O)C(c3cccc(Nc4ccnc5cc(Cl)ccc45)c3)C2)cc1 (stereo not given)
inactive: DU-145 prostate 33.2% | MALME-3M melanoma 25.2% | MDA-MB-231 breast 42.4% | RXF 393 renal 17.2% | SF-268 CNS 41.2% | UACC-257 melanoma 23.2% | M14 melanoma 19.1% | HCT-15 colon 16.6% | SNB-19 CNS 40% | U251 CNS 19.6% | PC-3 prostate 22.8% | UACC-62 melanoma 32.3% | LOX IMVI melanoma 25% | SK-MEL-28 melanoma 50.6%
active: K-562 leukemia 6.65% | SF-295 CNS 0.467% | SF-539 CNS 9.03% | HT29 colon 4.88% | SNB-75 CNS 8.36% | SK-MEL-5 melanoma -21.5%

CC12CCC3C(=CCc4cc(O)ccc43)C1CCC2=O (stereo not given)
inactive: DU-145 prostate 115% | K-562 leukemia 91.5% | MALME-3M melanoma 90.5% | MDA-MB-231 breast 102% | RXF 393 renal 113% | SF-268 CNS 106% | SF-295 CNS 92% | SF-539 CNS 102% | UACC-257 melanoma 113% | M14 melanoma 105% | HCT-15 colon 96.1% | HT29 colon 94.5% | SNB-75 CNS 104% | SNB-19 CNS 103% | U251 CNS 98.7% | PC-3 prostate 88.9% | SK-MEL-5 melanoma 97.5% | UACC-62 melanoma 88.9% | LOX IMVI melanoma 102% | SK-MEL-28 melanoma 103%

COC(=O)C1=CCC(n2cnc3c(N)ncnc32)O1 (stereo not given)
inactive: DU-145 prostate 113% | K-562 leukemia 91.8% | MALME-3M melanoma 108% | MDA-MB-231 breast 98.5% | SF-268 CNS 121% | SF-295 CNS 113% | SF-539 CNS 98% | UACC-257 melanoma 105% | M14 melanoma 105% | HCT-15 colon 109% | HT29 colon 103% | SNB-75 CNS 98.1% | SNB-19 CNS 104% | U251 CNS 104% | PC-3 prostate 98% | SK-MEL-5 melanoma 104% | UACC-62 melanoma 92.8% | LOX IMVI melanoma 96.4% | SK-MEL-28 melanoma 115%
active: RXF 393 renal -7.73%

CCCCCCCCCCCCCCCCNC(=O)Nc1ccc2ccccc2c1
inactive: DU-145 prostate 126% | K-562 leukemia 111% | MALME-3M melanoma 95.4% | MDA-MB-231 breast 98.1% | RXF 393 renal 104% | SF-268 CNS 126% | SF-295 CNS 106% | SF-539 CNS 106% | UACC-257 melanoma 95.5% | M14 melanoma 94.9% | HCT-15 colon 103% | HT29 colon 107% | SNB-75 CNS 98.1% | SNB-19 CNS 96.9% | U251 CNS 105% | PC-3 prostate 91.5% | SK-MEL-5 melanoma 99.4% | UACC-62 melanoma 92.7% | LOX IMVI melanoma 101% | SK-MEL-28 melanoma 108%

COc1ccc(C2=NN(C(C)=O)C(c3c(C)nn(-c4ccccc4)c3N3CCOCC3)C2)cc1 (stereo not given)
inactive: DU-145 prostate 107% | K-562 leukemia 99% | MALME-3M melanoma 106% | MDA-MB-231 breast 98.1% | RXF 393 renal 98.7% | SF-268 CNS 95% | SF-295 CNS 93.9% | SF-539 CNS 93.7% | UACC-257 melanoma 86.3% | M14 melanoma 94.8% | HCT-15 colon 103% | HT29 colon 101% | SNB-75 CNS 74.4% | SNB-19 CNS 85.8% | U251 CNS 89.3% | PC-3 prostate 79.7% | SK-MEL-5 melanoma 97.6% | UACC-62 melanoma 87.8% | LOX IMVI melanoma 97.8% | SK-MEL-28 melanoma 108%

COc1cnc2c(c1)C(=O)c1c-2n(CCCN2CCCC2)c(=O)c2cc(F)ccc12
inactive: MDA-MB-231 breast 23% | SF-268 CNS 12.1% | SNB-19 CNS 19.7% | SK-MEL-28 melanoma 27.4%
active: DU-145 prostate -1.81% | K-562 leukemia -45.1% | MALME-3M melanoma -71.9% | RXF 393 renal -81% | SF-295 CNS -20.4% | SF-539 CNS -39.3% | UACC-257 melanoma -12.2% | M14 melanoma 2.05% | HCT-15 colon -18.9% | HT29 colon -31.2% | SNB-75 CNS -18.9% | U251 CNS -19% | PC-3 prostate 9.68% | SK-MEL-5 melanoma -95.9% | UACC-62 melanoma -27.8% | LOX IMVI melanoma -69.7%

COc1cc(C(=O)/C=C/c2cccc(Nc3ccnc4cc(Cl)ccc34)c2)cc(OC)c1OC
active: DU-145 prostate -0.714% | K-562 leukemia -6.81% | MALME-3M melanoma 9.8% | MDA-MB-231 breast -5.45% | RXF 393 renal -71.9% | SF-268 CNS -16.6% | SF-295 CNS 3.06% | SF-539 CNS -46.1% | M14 melanoma -11.6% | HCT-15 colon -32.1% | HT29 colon -90% | U251 CNS -90.9% | PC-3 prostate -12.7% | SK-MEL-5 melanoma -45.5% | LOX IMVI melanoma -85.8% | SK-MEL-28 melanoma -39.2%
inactive: UACC-257 melanoma 30.6% | SNB-75 CNS 16.4% | SNB-19 CNS 20.3% | UACC-62 melanoma 22.5%
